Laboratory results from ChEMBL document CHEMBL3433997, “St. Jude Leishmania screening dataset” (2016).

target: Glucose transporter (Leishmania mexicana) (UniProt O61059); assay: ST_JUDE_LEISH: Cytotoxicity at 2uM final concentration against transgenic Leishmania Mexicana promastigotes LmGT2 that are glucose transport deficient and complemented with the L. Mexicana glucose transporter 2. Activity is measured by DNA content using SYBR green in vitro; assay type: functional

| Structure (SMILES) | inhibition [%] |
| --- | --- |
| CC(Cc1ccc(C(=O)Nc2ccc(CC(C)NCCc3cccc(Cl)c3)cc2)cc1)NCCc1ccc(C(F)(F)F)cc1 (stereo not given) | 48.1 |
| Cc1ccc(Nc2nc(N/N=C/c3cccc(O)c3)nc(Nc3ccc([N+](=O)[O-])cc3)n2)cc1C | 2.77 |
| CC(=O)c1ccc2cc(C(=O)NC3CCC(CCN4CCc5ccc(-c6noc(C)n6)cc5CC4)CC3)[nH]c2c1 (stereo not given) | -2.09 |
| COc1cc(O)c2c(=O)c(OC)c(-c3cccc(Cl)c3OC3O[C@H](CO)[C@@H](O)[C@H](O)[C@H]3O)oc2c1OC (stereo not given in full) | 4.54 |
| Oc1ccc(CCNc2nc(NCc3ccccc3-c3ccc(F)cc3)nc(N3CCNCC3)n2)cc1 | 6.39 |
| Cc1cc(N[C@@H](Cc2ccccc2)C(=O)NCCOc2ccccc2)nc(NCc2ccccc2C)n1 | 4.21 |
| COc1c(C)[nH]c(C)c(-c2ccc(Oc3cccc(C(F)(F)F)c3)cc2)c1=O | 4.46 |
| CSc1ccc(CN2CCC(NC(=O)c3ccc(-c4cccc(C(F)(F)F)c4)s3)CC2)cc1 | 3.3 |
| O=c1cc(NCCCNC2CCOc3c(Cl)cc(Cl)cc32)[nH]c2ccccc12 (stereo not given) | 1.28 |
| CC(C)(C)c1ccc(CNC(=O)COc2ccc(-c3nnc(-c4cccc([N+](=O)[O-])c4)o3)cc2[N+](=O)[O-])cc1 | -0.93 |
| O=C(O)CNCC(O)c1ccccc1 (stereo not given) | 0.29 |
| O=C(Nc1ccccc1)Nc1cccc(-c2ccc(-c3nc4cc(C(F)(F)F)ccc4[nH]3)cc2)c1 | 5.45 |
| CC(C)(NCc1ccc(OC(F)(F)F)cc1)c1nc(-c2ccc(Cl)c(O)c2)c(-c2ccncc2)[nH]1 | 1.94 |
| Cn1ncc2ccc(Nc3nccc(-c4ccc5c(c4)c(N)nn5C)n3)cc21 | 93.8 |
| COc1ccc2ncc(C#N)c(CCN3CCC(NCc4cnc5c(c4)OCCO5)CC3)c2n1 | 6.56 |
| Cc1cccc2nc(-c3ccc(-c4cccc(CN5CC(C)OC(C)C5)c4)s3)[nH]c12 (stereo not given) | 4.91 |
| CC(=NNc1nc2ccccc2s1)c1ccccn1 | 3.21 |
| FC(F)(F)c1ccc2[nH]c(-c3ccc(-c4ccc(CNCc5ccccc5)cc4)cc3)nc2c1 | 6.47 |
| CN1CCN(CCCN(Cc2csc(-c3ccc(CNCc4ccccc4)cc3)n2)S(=O)(=O)c2ccccc2)CC1 | 4.53 |
| COc1ccc(C2=C(Nc3ccc4oc5ccccc5c4c3)c3ccccc3C2=O)cc1 | 0.33 |

| Structure (SMILES) | inhibition [%] |
| --- | --- |
| Cc1ccc2nc(C)cc(N/N=C/c3cccc([N+](=O)[O-])c3)c2c1 | 1.37 |
| O=C(c1ccc(Cl)cc1Cl)N1CCCC(C(F)(F)F)C1 (stereo not given) | 10.3 |
| CCCCc1ccc(-c2nc(NC(=O)Nc3[nH]c(-c4ccccc4)nc3C(=O)OCC)c(C(=O)OCC)[nH]2)cc1 | -0.95 |
| COc1ccc2nc3cc(Cl)ccc3c(Nc3ccc(Sc4ccc(Nc5c6ccc(Cl)cc6nc6ccc(OC)cc56)cc4)cc3)c2c1 | 3.6 |
| O=C(CN1C(=O)CC1S(=O)(=O)Cc1ccco1)NCCCCCCc1ccc(F)cc1 (stereo not given) | 0.24 |
| Cc1ccc2nc(N/C(N)=N/C(=O)NC3CCCCC3)nc(C)c2c1 | 2.16 |
| COc1ccc(-c2ccc(NC(=O)c3ccc(F)cc3)cc2)cc1CN1CCCN(C)CC1 | 2.87 |
| Cc1cc(NC(=O)Nc2ccc(Cl)cc2F)c2ccccc2n1 | 1.56 |
| CN1CCN(CCCN(Cc2cccc(-c3cccc(CNC4CCCC4)c3)c2)C(=O)CCC2CCCC2)CC1 | 0.45 |
| Cc1cccc2nc(-c3cccc(-c4ccc(CNCCCN5CCCC5=O)cc4)c3)[nH]c12 | 6.5 |
| Cc1cc2c(cc1C(F)(F)F)N(C(=O)Nc1ccc(C(=O)NC3CCN(Cc4ccccc4)C3)cc1)CC2 (stereo not given) | 4.54 |
| O=C(/C=C/c1ccc(Cl)c(Cl)c1)NCCCCCCN1CCCN(C(=O)Nc2ccc(Cl)c(C(F)(F)F)c2)CC1 | -1.22 |
| Cc1ccc(NC(=O)c2ccc(N3CCC(c4ccccc4C)CC3)nc2)cc1 | 8.1 |
| COc1cc(OC)cc(-c2nn(-c3ccc([N+](=O)[O-])cc3Cl)c(=S)n2Cc2ccco2)c1 | 2.4 |
| COc1cccc(CN2CCN(C(c3ccccc3)c3ccccc3)CC2)c1O | 2.74 |
| COc1ccc(Oc2cnc(N)nc2N)c(C(C)C)c1 | 2.01 |
| COc1ccccc1CCC(C)(C)NC(=O)CC(CCc1ccccc1)Nc1ccc(C#N)c2ccccc12 (stereo not given) | -3.34 |
| CC(=O)N(C)c1cccc(C(=O)Nc2cccc(-c3cccc(-c4nc5cccc(C)c5[nH]4)c3)c2)c1 | 11.4 |
| CCOc1ccc2c(=NN=Cc3ccccn3)cc(C)[nH]c2c1 | 6.78 |
| O=S(=O)(NCCN1CCCC1)c1cccc(-c2cccc(CNCc3ccc(F)cc3)c2)c1 | -2.32 |
